PubChem BioAssay AID504334 (NMMLSC, 2011)
Values joined by “and” are separate entries in the source; they are usually repeats but may differ in a detail not shown here. Equal values may be shown once. Unmarked numbers belong to inactive results.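 How the source made its calls: active means response relative to DMSO over 150%; inconclusive means yeast strain with under 70 recorded events; inactive means the rest.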

test: AGP1-GFP expression modulators, hit retest, confirmation, cell-based, flow cytometry, S. cerevisiae, cherry pick set 3 (AID 504334);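 further: median GFP fluorescence per well by flow cytometry over the all cells gate; ratio of sample to mean DMSO control signal so DMSO = 100% not 0%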; conditions: S. cerevisiae AGP1-GFP strain, 3 h, at 10 µM, active compounds read high

First: Cc1ccc(NN2C(=O)C=C(c3ccccc3)C2=O)cc1
Second: CC(=O)Nc1ccc(-c2nc3ccccc3o2)cc1
The percent response vs DMSO of the first is lower: 92.8% for the first, 96.8% for the second.

Going from `COc1ccccc1Nc1nc(NCCCN(C)C)nc(N)c1[N+](=O)[O-]` to `COCCCNc1nc(N)c([N+](=O)[O-])c(Nc2cc(OC)ccc2OC)n1`, the percent response vs DMSO falls from 102% to 100%.

First: COc1ccccc1-c1cc(C(F)(F)F)nc(S(C)(=O)=O)n1
Second: COc1ccccc1-c1cc(C(F)(F)F)nc(S(=O)(=O)CCCC(=O)O)n1
The percent response vs DMSO of the first is higher: 130% for the first, 110% for the second.

Compared with `Cc1ccc2nc(-c3ccc(NC(=O)c4cccnc4)cc3)oc2c1`, `O=C(O)c1ccccc1-c1ccccc1C(=O)Nc1ccc(-c2nc3cc(Cl)ccc3o2)cc1` is higher in percent response vs DMSO: 93.8% for the first, 103% for the second.

Going from `C=CCNc1nc(N)c([N+](=O)[O-])c(Nc2cccc(Cl)c2)n1` to `CNc1nc(C)c([N+](=O)[O-])c(Nc2ccc(OC)cc2)n1`, the percent response vs DMSO rises from 92.1% to 99.4%.

Going from `O=C(/C=C/Nc1cccc(O)c1)c1ccccc1` to `Cc1cccc(N/C=C/C(=O)c2ccc(Cl)cc2)c1`, the percent response vs DMSO falls from 102% to 95.4%.

Going from `NC(=O)COc1cccc2cccnc12` to `OCc1ccc(O)c2ncccc12`, the percent response vs DMSO rises from 98.1% to 98.8%.

Going from `Oc1c(Cl)cc(Cl)c2cccnc12` to `Oc1ccc(Cl)c2cccnc12`, the percent response vs DMSO rises from 98.8% to 109%.

First: COC1=C/C(=C/c2c(N)n3cc(C)sc3nc2=O)C=CC1=O
Second: Cc1cn2c(N)c(C=C3C=C(Cl)C(=O)C(Cl)=C3)c(=O)nc2s1
The percent response vs DMSO of the first is lower: 100% for the first, 101% for the second.

First: COc1cccc(N/C(C)=C/C(=O)c2ccc(Br)cc2)c1
Second: COc1ccc(N/C(C)=C/C(=O)c2ccccc2)cc1
The percent response vs DMSO of the first is higher: 101% for the first, 98.4% for the second.

First: CCCC(=O)Nn1cnc2c(c1=O)C1(CCCC1)Cc1ccccc1-2
Second: Cc1cc(C)c(NC(=O)CC(=O)c2ccccc2)c(Cl)c1
The percent response vs DMSO of the first is higher: 101% for the first, 99.4% for the second.

`CCc1sc(C(=O)Nc2nc(-c3ccccn3)cs2)cc1C` and `O=C(O)CCS(=O)(=O)c1nc(-c2cccs2)cc(C(F)(F)F)n1` are the same in percent response vs DMSO: 111% for the first, 111% for the second.

Compared with `COC(=O)c1cc(=O)c2cccc(OC)c2[nH]1`, `Cc1cccc(Nc2cc(=O)[nH]c(=O)[nH]2)c1` is lower in percent response vs DMSO: 99.4% for the first, 96.8% for the second.

Going from `CC1=NNC(=O)/C1=C\c1cn(-c2ccccc2)nc1-c1ccc(F)cc1` to `O=C(N/N=C/c1ccccc1)c1cccc2ccccc12`, the percent response vs DMSO falls from 108% to 101%.

Compared with `Cc1ccc(Nc2cc(=O)[nH]c(=O)[nH]2)cc1C`, `Cc1ccc(Nc2cc(=O)[nH]c(=O)[nH]2)cc1Cl` is higher in percent response vs DMSO: 95.8% for the first, 102% for the second.

First: Nc1cccc2c1C(=O)c1ccc(Cl)cc1C2=O
Second: Cc1nc(Nc2ccc(Cl)cc2)c(C#N)c(=O)[nH]1
The percent response vs DMSO of the first is higher: 102% for the first, 101% for the second.

Going from `COc1ccccc1OCc1cc(C(=O)N2CCN(C)C(c3ccccc3)C2)no1` (centres undefined) to `OCCN1CCN(c2ncnc3ccc(Br)cc23)CC1`, the percent response vs DMSO rises from 98.8% to 99.8%.

`C=CCNc1ncnc2ccccc12` and `Cc1ccc2c(C)ccc(O)c2n1` are the same in percent response vs DMSO: 102% for the first, 102% for the second.

Compared with `Cc1nc(Nc2ccc(Br)cc2Br)c([N+](=O)[O-])c(=O)[nH]1`, `CC(=O)CC(=O)Nc1ccc(C(N)=O)cc1` is higher in percent response vs DMSO: 95.4% for the first, 100% for the second.

For `COc1ccccc1-c1cc(C(F)(F)F)nc(S(=O)(=O)CCCC(=O)NC(C)C)n1`, the percent response vs DMSO was 104% and 99.8%.
